Drawing on PubChem BioAssay (NCATS), this text covers Potency, outcome and Z-AUC for 4 compounds.

Test [1] relates to Zika virus NS2B-NS3 protease (unlinked complex). Nature of the test: Primary screen GU Rhodamine qHTS for Zika virus inhibitors: Unlinked NS2B-NS3 protease assay (AID 1347159). Further: on the % scale 0 is the no-effect control and ±100 the full control effect; nearly all actives have a fitted effect of over 60% in size. An outline of the steps:
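Noncovalent NS2B hydrophilic domain–NS3 protease domain complex (25 nM) preincubated 15 min at room temperature with compounds (up to 114 microM) in 10 mM Tris-HCl pH 8.0, 0.01% Tween 20; 1.5 microM Rhodamine110 substrate added, fluorescence change over 15 min fitted to Hill equation.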

Test [2] concerns Zika virus NS2B-NS3 protease (linked construct). The experiment in a line: Primary screen NINDS Rhodamine qHTS for Zika virus inhibitors (AID 1347160). Further: on the % scale 0 is the no-effect control and ±100 the full control effect; nearly all actives have a fitted effect of over 55% in size. Put shortly: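 Purified linked NS2B-NS3 protease (NS2B hydrophilic domain joined to NS3 protease by flexible linker), 25 nM in 10 mM Tris-HCl pH 8.0, 0.01% Tween 20. Compounds titrated, 15 min preincubation at room temperature; 1.5 microM Rhodamine110 substrate, FITC fluorescence change over 15 min.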

Test [3] addresses Calcium and integrin-binding protein 1 (Homo sapiens) (UniProt Q99828). The experiment in a line: Primary qHTS for Identification of Calcium Integrin Binding Protein 1 (CIB1) Competitor (AID 1508620).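 Further: GST tagged CIB1 binding a fluorescein labelled alphaIIb integrin peptide tracer; top concentration of the series differs between compounds; on the % scale 0 is the no-effect control and ±100 the full control effect.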 An outline of the steps:
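Fluorescence polarization competition: CIB1-GST (1 uM final) preincubated with compound 15 min at room temperature, then FITC-labeled alphaIIb peptide (100 nM final) added for another 15 min. Polarization read at Ex 480/Em 540.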

For test [4], the target named is Cytochrome P450 2D6 (Homo sapiens) (UniProt P10635). Nature of the test: Cytochrome P450 family 2 subfamily D member 6 (CYP2D6) small molecule antagonists: luciferase biochemical (cell-free) qHTS assay (AID 1645840; active means well fitted curve in the direction sought with a large enough effect in the repeat runs; an effect the other way counts as inactive or inconclusive; further: nearly all actives have a fitted effect of over 55% in size; further: potency means the concentration at half of the fitted maximal effect). Put shortly:
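P450-Glo luminescent screen: recombinant CYP2D6 enzyme–proluciferin substrate mix preincubated with compound 10 min at room temperature, then NADPH regeneration added for 1 h at room temperature. Detection reagent added for 20 min; luciferin light read as relative luminescence units.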

Test [5] has as its target Cytochrome P450 2C9 (Homo sapiens) (UniProt P11712). Nature of the test: Cytochrome P450 family 2 subfamily C member 9 (CYP2C9) small molecule antagonists: luciferase biochemical (cell-free) qHTS assay (AID 1645842; active means well fitted curve in the direction sought with a large enough effect in the repeat runs; an effect the other way counts as inactive or inconclusive; further: nearly all actives have a fitted effect of over 55% in size; further: potency means the concentration at half of the fitted maximal effect). Put shortly: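 Luminescence, after 20 min with luciferin detection reagent, reflected CYP2C9 turnover during a 1 h NADPH-driven reaction at 37C. Enzyme-substrate mix contained 0.4% bovine serum albumin and was preincubated with compound 10 min at room temperature.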

Test [6] in a line: Primary qHTS for inhibitors of nuclear receptor binding SET domain protein 2 (NSD2) in an isogenic RCH-ACV NSD2 p.E1099K mutant (9B) (AID 1645876). Further: potency means the concentration at half of the fitted maximal effect; nearly all actives have a fitted effect of over 70% in size.
Test [7] is described as follows: Primary qHTS for inhibitors of nuclear receptor binding SET domain protein 2 (NSD2) in an RCH-ACV wild type WT cells (2C) (AID 1645877). Further: potency means the concentration at half of the fitted maximal effect; nearly all actives have a fitted effect of over 70% in size.
Test [8] concerns the target Glutathione peroxidase 1 (Homo sapiens) (UniProt P07203). Nature of the test: Primary qHTS Assay for Inhibitors of Recombinant Selenoprotein Glutathione Peroxidase 1 (GPX1) (AID 1845191). Further: nearly all actives have a fitted effect of over 65% in size. Put shortly: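 Recombinant GPX1 (10 nM final) was preincubated with compound for 30 min at room temperature, then reacted with 1 mM GSH, 0.5 mM CHP, 0.5 mM NADPH and 100 nM glutathione reductase; NADPH fluorescence (340/450 nm) was read at 0 and 15 min.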

Test [9] concerns the target Phospholipid hydroperoxide glutathione peroxidase GPX4 (Homo sapiens) (UniProt P36969). Nature of the test: Primary qHTS Assay for Inhibitors of Recombinant Selenoprotein Glutathione Peroxidase 4 (GPX4) (AID 1845192). Further: on the % scale 0 is the no-effect control and ±100 the full control effect; nearly all actives have a fitted effect of over 65% in size. To be noted: outcome: dose series up to 50 µM unless noted. Put shortly:
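GR-coupled readout: 100 nM GR, 1 mM GSH, 0.5 mM NADPH; NADPH fluorescence (ex 340/em 450 nm) read at t=0 and after 15 min RT. GPX4 200 nM, preincubated 30 min with compound; substrate 0.5 mM CHP.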

Test [10] has as its target Luciferin 4-monooxygenase (Photinus pyralis) (UniProt P08659). Nature of the test: Primary firefly luciferase (FLuc) qHTS assay for identification of artifact compounds. (AID 1845220). Further: nearly all actives have a fitted effect of over 60% in size. Put shortly:
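Reaction readout was CCD-imaged luminescence, taken 5 min after adding 10 nM purified firefly enzyme to compound-treated wells holding 10 uM luciferin and ATP in pH 7.6 buffer.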

Test [11] is described as follows: Primary fluorescence-based thiol-reactive (MSTI) qHTS assay for identification of artifact compounds. (AID 1845221).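 Further: thiol-reactive compounds lower the probe fluorescence signal; nearly all actives have a fitted effect of over 65% in size.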 Put shortly:
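Curve-fitted percent inhibition (4-parameter Hill) derived from fluorescence, Ex 525/Em 598 nm, scaled with Acetyl-MSTI and MSTI; 1 h incubation at room temperature.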

For test [12], the system named is Nanoluciferase (engineered Oplophorus gracilirostris luciferase). Nature of the test: Primary Nanoluciferase (NLuc) qHTS assay for identification of artifact compounds. (AID 1845222).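 Further: NLuc secreted into diluted conditioned medium of S16 cells; 0% = DMSO and -100% = no enzyme.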 Put shortly:
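Concentration-response data were obtained by luminescence after 5 min with Nano-Glo substrate at 1:100. The enzyme was diluted S16 NLuc-expressing cell medium, preincubated with compound for 15 min at RT. Curves were fitted with a 4-parameter Hill model.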

Test [13] is described as follows: Primary redox qHTS assay for identification of artifact compounds. (AID 1845223).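 Further: 0% = DMSO and 100% = reference compound.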 Put shortly: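 Amplex Red (25 uM) and HRP (250 mU/mL) in HBSS, with compounds for 15 min, then 250 uM DTT for 30 min, room temperature, dark. Fluorescence 525/598 nm read; normalized to DMSO and 10 uM DA3003; Hill fit.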
Test [14] is described as follows: qHTS drug screen for cell cycle checkpoint inhibitors in PARPi-resistant BRCA-mutant ovarian cancer cell lines. (AID 1963452; calls by dose curve). To be noted: PEO1/OlaR viability, CellTiter-Glo luminescence, 96 h, stronger effect = lower value. Put shortly: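 PEO1, PEO4 and PEO1/OlaR ovarian cancer cells, 600 per well, exposed 96 h at 37C to a dilution series. Viability read by CellTiter-Glo luminescence, normalized to DMSO and empty wells; activity summarized as Z-AUC.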

In the next test the test system is CAOV3. Nature of the test: Primary qHTS to identify gynecologic anti-cancer compounds using libraries of approved drugs and bioactive compounds (AID 1345084). Further: nearly all actives have a fitted effect of over 55% in size. Further: potency means the concentration at half of the fitted maximal effect. To be noted: Gynecologic cancer cell panel viability, ATPlite luminescence, 48 h; series mostly up to 57.5 µM. An outline of the steps:
(§1)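 Cytotoxicity screen measuring ATP content by luciferase luminescence. Each compound is applied at five concentrations for 48 h at 37 C with 5% CO2.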

Another test concerns Es-2. The description is as above. The following applies: Gynecologic cancer cell panel viability, ATPlite luminescence, 48 h; series mostly up to 57.5 µM. Put shortly:
as §1

The next test concerns JEG-3. The test is described as above. To be noted: Gynecologic cancer cell panel viability, ATPlite luminescence, 48 h; series mostly up to 57.5 µM. An outline of the steps:
as §1

A further test relates to OV90. Described as above. To be noted: Gynecologic cancer cell panel viability, ATPlite luminescence, 48 h; series mostly up to 57.5 µM. An outline of the steps: as §1
A further test deals with Tov-21-G. The test is described as above. The following applies: Gynecologic cancer cell panel viability, ATPlite luminescence, 48 h; series mostly up to 57.5 µM. An outline of the steps:
as §1

The next test relates to C33A. The description is as above. The following applies: Gynecologic cancer cell panel viability, ATPlite luminescence, 48 h; series mostly up to 57.5 µM. Put shortly: as §1
A further test concerns CASKI. Described as above. The following applies: Gynecologic cancer cell panel viability, ATPlite luminescence, 48 h; series mostly up to 57.5 µM. An outline of the steps: as §1
The test system of the next test is HeLa. The test is described as above. The following applies: Gynecologic cancer cell panel viability, ATPlite luminescence, 48 h; series mostly up to 57.5 µM. An outline of the steps: as §1
The next test deals with Hek293T. The test is described as above. The following applies: Gynecologic cancer cell panel viability, ATPlite luminescence, 48 h, control line for the selectivity index; series mostly up to 57.5 µM. An outline of the steps: as §1
For another test, the system named is PA-1. The description is as above. The following applies: Gynecologic cancer cell panel viability, ATPlite luminescence, 48 h; series mostly up to 57.5 µM. Put shortly:
as §1

For the next test, the system named is Tov112D. Described as above. The following applies: Gynecologic cancer cell panel viability, ATPlite luminescence, 48 h; series mostly up to 57.5 µM. An outline of the steps:
as §1

The nature of test [15]: qHTS to identify inhibitors of the type 1 interferon - major histocompatibility complex class I in skeletal muscle: primary screen against the NCATS Mechanism Interrogation Plate v5.0 (MIPE) Libary (AID 1347411). Further: potency means the concentration at half of the fitted maximal effect; nearly all actives have a fitted effect of over 65% in size. An outline of the steps: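 Luminescence from HiBiT-tagged endogenous HLA-B*08:01 served as the MHC class I read-out. CRISPR-engineered C25cl48 human myoblasts received 4.0 ng/ml IFN-beta plus compound for 24 hrs, with an 11-point, 1:3 series topping at 46 uM final.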

In another test the test system is SKOV3. The experiment in a line: Primary qHTS to identify gynecologic anti-cancer compounds using libraries of approved drugs and bioactive compounds (AID 1345084). Further: nearly all actives have a fitted effect of over 55% in size. Further: potency means the concentration at half of the fitted maximal effect. To be noted: Gynecologic cancer cell panel viability, ATPlite luminescence, 48 h; series mostly up to 57.5 µM. An outline of the steps:
as §1

Setting [16] is: measured here: PEO1 parental Z-AUC.

Values joined by “and” are separate entries in the source; they are usually repeats but may differ in a detail not shown here. Identical values can stand only once. Inconclusive results are not listed. Active and inactive are the calls of the source. Unless noted, the call rests on the fitted dose curve; in most records, active means well fitted curve in the direction sought with a large enough effect; inconclusive means small, poorly fitted or top-dose-only effect, or another doubt; inactive means no such curve, though single readings can be large; an effect the other way counts as inactive or inconclusive.

Sequence of Glutathione peroxidase 1 (Homo sapiens) (P07203 whole entry, looked up): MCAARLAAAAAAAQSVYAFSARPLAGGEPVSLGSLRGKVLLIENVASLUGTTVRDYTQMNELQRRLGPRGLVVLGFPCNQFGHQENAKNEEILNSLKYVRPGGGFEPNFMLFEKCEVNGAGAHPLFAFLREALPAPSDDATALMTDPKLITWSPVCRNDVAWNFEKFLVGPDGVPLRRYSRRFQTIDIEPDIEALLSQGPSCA
Sequence of Cytochrome P450 2D6 (Homo sapiens) (P10635 whole entry, looked up): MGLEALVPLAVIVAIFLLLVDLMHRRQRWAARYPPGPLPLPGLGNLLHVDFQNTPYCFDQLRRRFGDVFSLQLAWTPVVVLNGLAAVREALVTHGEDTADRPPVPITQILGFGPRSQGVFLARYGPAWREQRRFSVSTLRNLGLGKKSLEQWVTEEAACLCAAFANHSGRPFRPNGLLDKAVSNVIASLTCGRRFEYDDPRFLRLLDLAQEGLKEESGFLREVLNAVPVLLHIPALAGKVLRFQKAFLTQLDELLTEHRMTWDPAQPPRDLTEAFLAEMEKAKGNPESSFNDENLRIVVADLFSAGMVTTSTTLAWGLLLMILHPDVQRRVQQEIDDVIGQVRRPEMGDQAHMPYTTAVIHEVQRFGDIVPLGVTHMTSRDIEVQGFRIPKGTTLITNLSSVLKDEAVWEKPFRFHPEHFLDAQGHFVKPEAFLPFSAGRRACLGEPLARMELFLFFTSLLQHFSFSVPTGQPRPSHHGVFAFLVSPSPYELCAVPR
Sequence of Calcium and integrin-binding protein 1 (Homo sapiens) (Q99828 whole entry, looked up): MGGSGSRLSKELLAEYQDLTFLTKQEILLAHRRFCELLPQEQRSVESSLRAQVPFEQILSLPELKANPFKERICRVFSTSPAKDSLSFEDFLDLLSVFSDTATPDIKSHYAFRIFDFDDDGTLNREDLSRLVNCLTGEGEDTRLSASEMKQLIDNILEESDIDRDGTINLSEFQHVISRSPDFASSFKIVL
Sequence of Cytochrome P450 2C9 (Homo sapiens) (P11712 whole entry, looked up): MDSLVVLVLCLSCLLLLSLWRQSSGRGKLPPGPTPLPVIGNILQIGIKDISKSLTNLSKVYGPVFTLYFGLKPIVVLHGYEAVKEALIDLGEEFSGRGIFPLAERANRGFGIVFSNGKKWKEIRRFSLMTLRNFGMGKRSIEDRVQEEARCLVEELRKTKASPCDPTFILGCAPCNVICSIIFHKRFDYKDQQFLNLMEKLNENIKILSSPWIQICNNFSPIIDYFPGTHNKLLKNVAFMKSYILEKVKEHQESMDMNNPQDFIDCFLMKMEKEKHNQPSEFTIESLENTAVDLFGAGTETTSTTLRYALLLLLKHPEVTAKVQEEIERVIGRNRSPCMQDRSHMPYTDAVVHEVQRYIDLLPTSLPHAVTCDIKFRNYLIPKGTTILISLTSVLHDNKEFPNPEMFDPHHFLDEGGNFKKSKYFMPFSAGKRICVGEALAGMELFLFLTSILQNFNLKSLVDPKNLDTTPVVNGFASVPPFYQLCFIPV
Sequence of Phospholipid hydroperoxide glutathione peroxidase GPX4 (Homo sapiens) (P36969 whole entry, looked up): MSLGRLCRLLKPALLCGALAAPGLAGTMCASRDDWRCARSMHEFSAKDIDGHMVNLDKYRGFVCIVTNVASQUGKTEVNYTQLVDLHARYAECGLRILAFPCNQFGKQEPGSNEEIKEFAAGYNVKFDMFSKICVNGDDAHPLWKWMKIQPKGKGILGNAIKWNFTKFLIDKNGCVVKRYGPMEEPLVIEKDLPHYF

For the compound `FC(F)(F)c1ccc(CNc2ccc(Cc3c[nH]c4ncccc34)cn2)cc1`, the Potency result in test [1], in [2], in test [8], in test [9], in test [10] and in test [11] was “inactive” in each case. Further, the Potency result (in [12]; in test [13]; in the test with CAOV3; with Es-2; in the test on JEG-3; in the test on OV90) was “inactive” in each case. Also, the Potency result in the test with Tov-21-G is “inactive”. Moreover, the result in test [3] was inactive. For the same compound, the Potency is 0.19 µM (active) in test [4]; 1.2 µM (active) in test [5]; 16.3 µM (active) and 10.5 µM (active) in test [6]; 14.5 µM (active) and 8.33 µM (active) in test [7]. The Z-AUC in test [14] is -0.674 (inactive); in [14] (setting [16]), -1.25; in [14] (measured here: PEO4 Z-AUC) it was -0.926.

As to `CCOc1ccc(-c2nc(-c3cccc4c3CCC4NCCO)no2)cc1OCC` (centres undefined), the Potency result in [1], in test [2], in [4], in test [5], in test [8] and in [9] was “inactive” throughout. The Potency result (in test [10]; in [11]; in test [12]; in [13]; in the test on C33A; in the test with CASKI) was “inactive” in each case. In addition, the Potency entry with HeLa, in the test on Hek293T, with JEG-3, in the test on PA-1, with Tov-21-G and in the test with Tov112D was “inactive” throughout. Further, the outcome in [3] was inactive. Besides, the Potency in [6] was 6.49 µM (active); in test [7], 7.28 µM (active).

Consider `COC(=O)/C=C/C(=O)N(O)CCCCNCc1ccc(COC(=O)Nc2cccc3ccccc23)cc1`, for which the Potency result in [1], in [2], in [8], in test [9], in test [10] and in test [11] was “inactive” each time. Further, the Potency entry (in test [12]; in test [13]; with HeLa; in the test with JEG-3; in the test on OV90; in the test on Tov-21-G) was “inactive” throughout. Also, in the test on Tov112D, the Potency entry was “inactive”. In addition, the Potency is 13.1 µM (active) in test [15] and 9.34 µM (active) in [6]. In addition, in test [3], the result was inactive. The Z-AUC is 0.336 (inactive) in test [14], 0.0181 in test [14] (setting [16]) and 0.131 in [14] (measured here: PEO4 Z-AUC).

Take `Cc1ccc2c(Nc3ccc(Cl)cc3)nccc2c1Nc1ncccc1-c1ncnc2nc[nH]c12`: the Potency result in test [1], in test [2], in test [8], in [9], in test [10] and in test [12] was “inactive” each time. The Potency result (in [13]; in the test with C33A; in the test on HeLa; with Hek293T; in the test with JEG-3) was “inactive” throughout. Further, in [3], the result was inactive. Also, the Potency in test [4] was 12 µM (active); in test [5] it was 12 µM (active); in test [6], 18.4 µM (active); in [7], 20.6 µM (active); with OV90, 5.01 µM (active); in the test on SKOV3, 15.8 µM (active).
